PLK1 PBD block: PLK1 (human) polo-box domain binding inhibition. P53350. Plk1 PBD binding of FITC phosphopeptide, fluorescence polarization. Potency, µM, inactives show max response, negative = inhibition, usual class: inhibitors. 2.8% of 360,000 active; note: series mostly up to about 57 µM; nearly all actives have a fitted effect of over 65% in size
Tau fibril ThT: inhibitors of human tau fibril formation, thioflavin T binding | recombinant tau K18 P301L, heparin-induced fibrillization, ThT fluorescence | Potency, µM (series often up to 57.4 µM), inactives show at the highest dose activity, negative = inhibition, hits mostly inhibitors | 2.1% of 270,000 active | AID 1460; note: nearly all actives have a fitted effect of over 55% in size
Target sequence (P10636 561-689 P618L limits assumed): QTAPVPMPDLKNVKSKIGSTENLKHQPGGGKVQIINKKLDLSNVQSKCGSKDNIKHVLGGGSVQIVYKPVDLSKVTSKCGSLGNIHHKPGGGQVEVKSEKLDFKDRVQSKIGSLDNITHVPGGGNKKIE
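Aggregation was driven by heparin (20 uM final) acting on recombinant tau […] bearing P301L in 100 mM sodium acetate pH 7; fibrils were detected with Thioflavin T.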
Sfp inh: blocks B. subtilis Sfp PPTase activity. Q9F4F7. Biochemical Sfp PPTase activity, qHTS. Potency, µM, inactives show largest response in the series, negative = inhibition, most hits filed as inhibitors. 3.5% of 310,000 active;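 note: the enzyme is Sfp with the accession as filed and its product quenches rhodamine fluorescence; 0% = enzyme reaction without inhibitor and -100% = no enzyme wells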
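Buffer: 50 mM Hepes-Na pH 7.6, 10 mM MgCl2, 0.01% Nonidet P-40, 0.01% BSA. Enzyme 15 nM, pre-exposed to compound 15 min; substrates then added and fluorescence change tracked over 30 min.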
Tau fibril FP: blocks human tau fibril formation measured by polarization; K18 P301L tau heparin fibrillization, Alexa594 FP, 6 h; Potency, µM (doses to about 57.7 µM), inactives show at the highest dose activity, negative = inhibition, usual class: inhibitors; 0.39% of 280,000 active; note: nearly all actives have a fitted effect of over 55% in size
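Human tau K18 […] P301L fragment, 15 uM unlabeled plus 0.24 uM Alexa 594-labeled tau (final), with compound and 20 uM heparin in 100 mM sodium acetate pH 7; 6 hr at 37 C, then Alexa 594 FP read.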
Tau fluor cs: counter-screen for tau fibril formation inhibitors; tau K18 P301L Alexa594 fluorescence, heparin fibrillization; Potency, µM (top dose mostly 57.7 µM), without a hit: at the top dose activity change, negative = decrease; 0.93% of 280,000 active; AID 1463; note: nearly all actives have a fitted effect of over 55% in size
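Human tau K18 P301L (15 uM unlabeled, 0.24 uM Alexa 594-labeled) in 100 mM sodium acetate pH 7 with 20 uM heparin, 6 hr at 37 C. ThT 30 uM added, 1 hr ambient; Alexa 594 FP and total fluorescence read at 555/632 nm.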
VDR inh: blocks the human vitamin D receptor; P11473; VDR-SRC2-3 peptide fluorescence polarization, 2 h; Potency, µM, for the others: max response, negative = inhibition, usual class: inhibitors; 0.93% of 400,000 active; AID 504847
Target sequence (P11473 whole entry, looked up): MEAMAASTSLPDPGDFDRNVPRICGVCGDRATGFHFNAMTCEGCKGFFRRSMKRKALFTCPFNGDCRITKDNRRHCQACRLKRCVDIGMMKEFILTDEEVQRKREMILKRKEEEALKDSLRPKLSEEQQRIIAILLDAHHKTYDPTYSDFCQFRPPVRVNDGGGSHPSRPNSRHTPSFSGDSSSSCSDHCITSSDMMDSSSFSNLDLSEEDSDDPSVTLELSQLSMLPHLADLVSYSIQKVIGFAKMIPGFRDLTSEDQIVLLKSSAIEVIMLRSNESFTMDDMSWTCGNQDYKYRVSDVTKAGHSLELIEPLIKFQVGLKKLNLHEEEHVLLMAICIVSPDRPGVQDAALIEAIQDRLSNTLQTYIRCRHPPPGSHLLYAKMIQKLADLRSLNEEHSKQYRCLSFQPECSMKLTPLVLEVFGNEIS
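FP read-out; VDR + SRC2-3 coactivator peptide; 23 nl compound by pintool; 2 h RT incubation; reagents held at 4 deg C, protected from light.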
Starred values were filed as active, the others as inactive; ? = inconclusive; . = no result shown; [ ] = dose if it differs, or a comment. An excerpt weighted towards active compounds, which were near 6% of everything screened. Calls come from the whole dose curve; as a rule, active = well fitted curve in the direction sought with a large enough effect; inconclusive = small, poorly fitted or top-dose-only effect, or another doubt; inactive = no such curve, though single readings can be large; an effect the other way counts as inactive or inconclusive. Unless noted, % is set by controls: 0 for no effect and ±100 for the full control effect; potency is the fitted concentration of half-maximal effect.

SMILES	PLK1 PBD block	Tau fibril ThT	Sfp inh	Tau fibril FP	Tau fluor cs	VDR inh
Cc1cccc(CSc2ncc(Cl)c(C(=O)Nc3nnc(C)s3)n2)c1	.	-8%	.	3%	-4%	-12%
CSc1cccc(NC(=O)CC(c2cccs2)N2Cc3ccccc3C2=O)c1 (stereo not given)	.	11%	.	?	?	-4%
COc1ccc(CCNC(=O)CSC(=O)c2ccccc2)cc1OC	21µM*	?	45µM*	-12%	-15%	?
CCCCCn1nc(-c2ccccc2)c2nc3ccccc3nc21	21µM*	6%	11%	-13%	-12%	-17%
CCc1cc(C(=O)N=Nc2c(O)[nH]c3ccc([N+](=O)[O-])cc23)c2ccccc2n1	?	16µM*	3%	20%	?	7%
Cc1ccc(CCNC(=O)c2cnc3c(C)cccn3c2=O)cc1	.	-15%	.	1%	-2%	4%
COc1cc(/C=C2\S/C(=N/S(=O)(=O)c3ccccc3)NC2=O)c([N+](=O)[O-])cc1OC	?	14µM*	?	?	?	?
CC(C)NC(=O)c1sc(=S)n2c1[nH]c(=O)c1ccc(C(=O)NCCc3ccc(Cl)cc3)cc12	27µM*	.	-1%	.	.	-20%
Cc1ccc(NC(=O)CN(C)Cc2cc(=O)n3ccsc3n2)cc1	-16%	-6%	12%	5%	-6%	2%
Cc1c(O)nc(SC2CC(=O)N(c3ccccc3)C2=O)[nH]c1=O (stereo not given)	-6%	2%	79µM*	4%	2%	7%
CCOC(=O)c1nc(Nc2ccc(N3CCC(C)CC3)cc2)c2ccccc2n1	3%	?	-12%	13%	11µM*[quencher]	2%
CCN(CC)S(=O)(=O)c1ccc2oc(C(=O)NC(C)C)c(C)c2c1	27µM*	-5%	-12%	-8%	-4%	-10%
COc1cc2c(cc1O)CCC1C2CC[C@]2(C)[C@@H](O)CC[C@@H]12 (stereo not given in full)	.	?	.	3%	-28%	.
CCC(C)(C)n1nnnc1C(c1ccccc1)N1CCc2ccccc2C1 (stereo not given)	-2%	-13%	15%	1%	-6%	-6%
CCOC(=O)c1nn(-c2ccc(OCC)cc2)c2nc(CC(C)C)c(C#N)c(=O)n12	-7%	0%	50µM*	?	-10%	-7%
Cc1sc(NC(=O)c2cccs2)c(C(N)=O)c1C	21µM*	-19%	40µM*	0%	-2%	-20%
O=C(Nc1ccc(-c2csc(Nc3ccc(Cl)cc3)n2)cc1)c1cccc(C(F)(F)F)c1	0%	?	16%	4%	4µM*[quencher]	10%
Cc1noc(C)c1-c1cc(N(C)Cc2ccco2)ncn1	.	.	56µM*	.	.	32µM*
COc1ccc(Cl)cc1S(=O)(=O)NC(C)C(=O)NCc1ccc2c(c1)OCO2 (stereo not given)	24µM*	.	-4%	.	.	?
O=C(CCC(=O)Nc1ccccc1)N/N=C/c1ccncc1	-30%	?	?	-8%	-10%	-3%
C[C@@H](NC(=O)[C@@H]1CCCN1C(=O)[C@@H]1CCCN1C(=O)c1cccc(Cl)c1)c1ccccc1	-6%	.	.	.	.	.
CC(C(=O)N1CCCC1)N(C)CC(=O)Nc1cccc(F)c1 (stereo not given)	-6%	.	.	.	.	?
Cn1c(=O)c(C#N)c(-c2ccc(F)cc2)c2cc(C(=O)c3cc(Cl)cc(Cl)c3O)cnc21	27µM*	14µM*	45µM*	1%	-24%	4%
Nc1nnnn1CC(=O)N/N=C/c1cccs1	-11%	-6%	8%	2%	-1%	-17%
CN(C)c1ccc(-c2cc(N(C)Cc3ccco3)ncn2)cc1	.	.	-16%	.	.	?
SMILES	PLK1 PBD block	Tau fibril ThT	Sfp inh	Tau fibril FP	Tau fluor cs	VDR inh
CCCCCCN1C=CC=C/C1=C\C=C(C#N)C#N	?	16µM*	-26%	?	?	-3%
O=C(NC1CCCc2c1cnn2-c1ccccc1F)c1ccncc1 (stereo not given)	-5%	.	.	.	.	.
CCc1ccc(/C=C2\CN(CC)Cc3c2nc2ccccc2c3C(=O)O)cc1	-11%	25µM*	2.5µM*	?	-29%	-11%
Cc1ccc(S(=O)(=O)c2c(Nc3ccc(C)c(C)c3)sc(C(=O)c3ccc4c(c3)OCO4)c2N)cc1	.	4%	.	-11%	-10%	4%
O=C(CCn1ccc2cc(S(=O)(=O)N3CCCC3)ccc21)NCc1cccc(F)c1	7.5µM*	-4%	7%	1%	-17%	?
NC(=O)C1CCN(CC(=O)Nc2ccccc2Sc2ccc(Cl)cc2)CC1	-1%	2%	-4%	8%	4%	-10%
COC(=O)C1=C(C)NC(=O)/C1=C\c1cc(C)n(-c2ccc(F)cc2)c1C	-9%	16µM*	35µM*	1%	?	5%
CCN1C[C@@H]2[C@@H]3C(=O)N(C)C(=O)[C@@H]3[C@](Cc3ccccc3)(C1=O)N2C(=O)c1ccc(Cl)c(Cl)c1	-11%	.	.	.	.	7%
Nc1ccc(N2CCOCC2)c(S(=O)(=O)Nc2ccccc2Cl)c1	-4%	.	.	.	.	21%
CCCCC1=CC2=C(c3ccco3)C(=O)C(C)(OC(=O)c3ccc(OC)cc3)C(=O)C2=CN1c1ccc(OC)cc1 (stereo not given)	-8%	-9%[11.5 µM]	-16%	1%[11.6 µM]	2%[11.6 µM]	-7%
CC(C)(C)c1ccc(C2Sc3ccccc3NC3=C2C(=O)c2ccccc23)cc1 (stereo not given)	.	-11%	.	?	5.6µM*[quencher]	-9%
COCCC(=O)N1CCC(Oc2ccc(C(=O)N3CCCCCC3)cc2)CC1	11µM*	.	21%	.	.	?
CCOC(=O)c1cnc2c(C)cccc2c1Nc1ccc(N2CCOCC2)cc1	.	22µM*	-29%	?	?	.
COc1ccc(/C=C2\CCc3ccccc3C2=O)cc1OC	1%	?	-16%	3%	-18%	?
Cc1onc(-c2ccccc2)c1C(=O)NCCCc1ccccc1	-6%	.	.	.	.	?
O=C(O)CC1CCCc2ccccc2C1O (stereo not given)	.	-5%	.	-7%	-9%	-3%
N#CN=c1snc(-c2ccccc2Cl)n1-c1ccccc1Cl	.	.	.	.	.	-11%
Cc1ccc(-n2ncc3c(=O)[nH]c(SCC(=O)N4CCOCC4)nc32)cc1	-1%	-7%	26%	10%	4%	0%
CCCC(C)c1nnc(NC(=O)CN2C(=O)c3ccccc3C2=O)s1 (stereo not given)	27µM*	-3%	45µM*	-2%	-7%	-16%
Fc1ccccc1NC(=S)Nc1cccnc1	-13%	-2%	-1%	2%	2%	4%
COc1cc2c(cc1NC(=O)Nc1ccc(C)cc1)oc1ccccc12	-12%	-4%	?	-7%	4µM*[quencher]	4%
C/C(=N\Nc1nc(N2CCCCCC2)nc(N2CCCCCC2)n1)c1ccccc1	-13%	-19%	-5%	-3%	-15%	-19%
Cc1cccc(C)c1OCC(=O)N(Cc1ccc(Cl)cc1)CC1CCCO1 (stereo not given)	.	-8%	.	8%	-6%	-5%
[N-]=[N+]=CC(=O)c1ccnc(C(=O)C=[N+]=[N-])c1	27µM*	-12%	-9%	1%	-6%	-10%

Screening results: PubChem BioAssay, National Center for Advancing Translational Sciences (NCATS)
